Measurements published in the supplement of paper PMC10338343.
± gives the standard deviation.

tested on: MILI (PIWIL2) piRISC loaded with piRNA #1 (26 nt); assay: pre-steady-state target cleavage rate (min^-1); guide: piRNA #1 5'p-UGAGGUAGUAGGUUGUAUAGUAUCCA; MIWI and MILI are mouse PIWI proteins and EfPiwi is from a freshwater sponge; tags in brackets are library labels; higher = faster piRNA-guided slicing of the target; details: auxiliary factor: 500 nM mouse GTSF1
Outline: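 A transcribed, DNA-blocked target RNA library […] was incubated at 33 °C for 0–8 or 0–960 min with 1 nM active affinity-purified piRISC carrying one synthetic guide, in HEPES–potassium acetate buffer with or without 500 nM GTSF1 partner protein. Uncleaved targets were then sequenced and normalised to depth and to weakly complementary targets. Data from three trials were pooled, with k3 capped at 0.0001 min^-1, and a burst-and-steady-state fit yielded the pre-steady-state cleavage rate.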
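Also: 1 nM active piRISC with 0.1 nM target library at 33 °C single turnover.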

Question: For GGAGUGGAAACUAUACAACCUACUAGCUCA, which “pre-steady-state target cleavage rate” value is on record?
Answer: The value was 0.0453 ± 0.013.

Question: How did the “pre-steady-state target cleavage rate” value turn out when GGAGUGGAUUCUAUACAACCUAGUACCUCA was run?
Answer: Its value is 0.0634 ± 0.011.

Question: GGAGUGGAUACAAUAGAACCUACUACCUCA was tested. Which “pre-steady-state target cleavage rate” value did it give?
Answer: Its value is 0.163 ± 0.009.

Question: For GGAGUGGAAACUAUACAUCCUACUACCUCA, which “pre-steady-state target cleavage rate” value is on record?
Answer: Its value is 0.275 ± 0.024.

Question: With GGAGUGGAUACUAUACAACCUACGACCUCA as the sequence, how does the “pre-steady-state target cleavage rate” value read?
Answer: Its value is 0.0834 ± 0.0092.

Question: How did the “pre-steady-state target cleavage rate” value turn out when GGAGACCUUACUAUACAACCAACAACCUCA was run?
Answer: The value was 0.00353 ± 0.0022.

Question: For GGAGACCUAUGAUUACAACCUACUACCUCCA, which “pre-steady-state target cleavage rate” value is on record?
Answer: Its value is 0.00682 ± 0.0026.

Question: GGAGACCUUACUAUACAACGUACUAGCUCA was tested. Which “pre-steady-state target cleavage rate” value did it give?
Answer: The value was 0.0137 ± 0.0043.

Question: For GGAGACCUAUGUAACAACCUACUACCUCA, which “pre-steady-state target cleavage rate” value is on record?
Answer: The value was 0.0402 ± 0.0057.

Question: Which “pre-steady-state target cleavage rate” value does the source give for GGAGACCUUAUUAUACAACCUACUACCUCA here?
Answer: The value was 0.14 ± 0.011.

Question: Which “pre-steady-state target cleavage rate” value does the source give for GGAGACCUAACAUAACAACCUACUACCUCA here?
Answer: Its value is 0.0321 ± 0.011.

Question: How did the “pre-steady-state target cleavage rate” value turn out when GGAGACCUAUGAUAUCAACCUAGCUACCUCA was run?
Answer: Its value is 0.00339 ± 0.0024.

Question: With GGAGACCUAUGAUAUCAACGUACUAGCUCA as the sequence, how does the “pre-steady-state target cleavage rate” value read?
Answer: Its value is < 0.0001.

Question: How did the “pre-steady-state target cleavage rate” value turn out when GGAGACCUAUGUAUACUACCUACUACGUCA was run?
Answer: The value was 0.0155 ± 0.0032.

Question: How did the “pre-steady-state target cleavage rate” value turn out when GGAGACCUAUCUAUACAACCUACUAACUCA was run?
Answer: Its value is 0.0846 ± 0.017.

Question: Which “pre-steady-state target cleavage rate” value does the source give for GGAGACCUAUGAUUACAUCCUACUACCUGA here?
Answer: Its value is 0.0052 ± 0.0025.

Question: How did the “pre-steady-state target cleavage rate” value turn out when GGAGACCUAUGAUAACAACCUACUACCUCCA was run?
Answer: The value was 0.00565 ± 0.0022.

Question: Which “pre-steady-state target cleavage rate” value does the source give for GGAGACCUAUGAUAUCAACCUACGUACCUCA here?
Answer: Its value is 0.00296 ± 0.0024.

Question: With GGAGACCUAUGAUAUGUUGCUACUACCUAA as the sequence, how does the “pre-steady-state target cleavage rate” value read?
Answer: The value was < 0.0001.

Question: How did the “pre-steady-state target cleavage rate” value turn out when GGAGACCAUAGUAUACAACCUACUACCACA was run?
Answer: Its value is 0.133 ± 0.015.

Question: With GGAGACCUAUCUAAACUACCUACUACCUCA as the sequence, how does the “pre-steady-state target cleavage rate” value read?
Answer: The value was 0.051 ± 0.012.

Question: Which “pre-steady-state target cleavage rate” value does the source give for GGAGACCUUACUAUACUUGCUACUACCUCA here?
Answer: Its value is 0.0548 ± 0.0062.

Question: GGAGAGGAUACUAAUGAACCUACUACCUCA was tested. Which “pre-steady-state target cleavage rate” value did it give?
Answer: Its value is 0.0555 ± 0.0058.

Question: GGAGACCUAUCUAAACAAGCUACUACCUCA was tested. Which “pre-steady-state target cleavage rate” value did it give?
Answer: Its value is 0.176 ± 0.019.

Question: Which “pre-steady-state target cleavage rate” value does the source give for GGAGACGAUACUAAACAACCUACUAGCUCA here?
Answer: The value was 0.111 ± 0.019.

Question: How did the “pre-steady-state target cleavage rate” value turn out when GGAGUGCAUACUAUAGAACCUACUACCUCA was run?
Answer: The value was 0.177 ± 0.013.

Question: How did the “pre-steady-state target cleavage rate” value turn out when GGAGACCUAUGUAUACAACCUACUACCCUCA was run?
Answer: The value was 0.0911 ± 0.011.

Question: With GGAGUGGAUACAAAACAACCUACUACCUCA as the sequence, how does the “pre-steady-state target cleavage rate” value read?
Answer: Its value is 0.12 ± 0.0086.

Question: Which “pre-steady-state target cleavage rate” value does the source give for GGAGACCUAUGAAUACAACCUACUCCCUCA here?
Answer: Its value is 0.00391 ± 0.0022.

Question: With GGAGACCUAUGAUUCACAACCUACUACCUCA as the sequence, how does the “pre-steady-state target cleavage rate” value read?
Answer: Its value is 0.00321 ± 0.0032.

Question: With GGAGACCUAUGAUAUGUUCCUACAAGCUCA as the sequence, how does the “pre-steady-state target cleavage rate” value read?
Answer: The value was < 0.0001.

Question: GGAGACCUAUGUAUACAACCAACUACCUCA was tested. Which “pre-steady-state target cleavage rate” value did it give?
Answer: Its value is 0.0033 ± 0.002.

Question: For GGAGACCAUACUAUACAACCUCUACCUCA, which “pre-steady-state target cleavage rate” value is on record?
Answer: Its value is 0.00997 ± 0.0029.

Question: How did the “pre-steady-state target cleavage rate” value turn out when GGAGACCUAUGAUAACAACCUACAACCUCA was run?
Answer: Its value is 0.00456 ± 0.0024.

Question: For GGAGUGCAUACUUUACAACCUACUACCUCA, which “pre-steady-state target cleavage rate” value is on record?
Answer: The value was 0.166 ± 0.0083.

Question: With GGAGAGGAUUCUAUACAUCCUACUACCUCA as the sequence, how does the “pre-steady-state target cleavage rate” value read?
Answer: Its value is 0.263 ± 0.013.

Question: Which “pre-steady-state target cleavage rate” value does the source give for GGAGACCUUACUAUACAACCUACUACGUCA here?
Answer: Its value is 0.0741 ± 0.01.

Question: GGAGACCUAUGAUAACAACCUACUGACCUCA was tested. Which “pre-steady-state target cleavage rate” value did it give?
Answer: The value was 0.00368 ± 0.0025.

Question: With GGAGACCUAUCUUUAGAACCUACUACCUCA as the sequence, how does the “pre-steady-state target cleavage rate” value read?
Answer: Its value is 0.0437 ± 0.0095.

Question: Which “pre-steady-state target cleavage rate” value does the source give for GGAGACCUAUGAUUACAACCUACUACCUUA here?
Answer: The value was 0.00425 ± 0.0023.
